IEC-6 tox = IEC-6 cytotoxicity, counter-screen for KLF5 inhibitors. AID 1825. actives 0.78% (n = 290,000). inhibition, % at 5 µM. luminescence viability; in the data active means inhibition above about 22%
APP transl inh = APP translation inhibition; inhibition, % at 2 µM; SH-SY5Y APP 5'UTR-luciferase reporter, luminescence; actives 0.82% (n = 190,000);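 active means inhibition above a set limit, derived from the sample mean plus 3 SD, cut at about 45% in these data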
BaF3 tox = reduces parental Ba/F3 cell viability, JAK2V617F counter-screen | CellTiter-Glo ATP luminescence | inhibition, % at 5.6 µM | actives 1.1% (n = 220,000) | AID 1486;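 active means inhibition above a per-campaign cutoff, the mean inhibition of all tested compounds plus 3 SD, cut at about 27% in these data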
aSyn 5UTR inh = MLPCN primary screen, SNCA 5' untranslated region. AID 1813. actives 0.82% (n = 300,000). alpha-synuclein 5'UTR reporter, inhibitor activity. inhibition, % (tested at 7.5 µM); in the data active means inhibition above about 60%;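 further: H4 neuroglioblastoma cells stably carrying SNCA 5'UTR luciferase fusion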
Ba/F3 V617F tox = loss of viability in JAK2V617F-driven Ba/F3 cells; Ba/F3 EpoR-JAK2V617F viability, ATP luminescence; inhibition, % at 5.6 µM; actives 1.1% (n = 220,000); AID 1446;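 active means inhibition above the campaign mean plus 3 SD over all tested compounds, cut at about 24% in these data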;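 further: cytokine-independent growth of Ba/F3 cells driven by EpoR plus mutant JAK2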
KLF5 inh = inhibitors of KLF5 expression. DLD-1 KLF5 promoter-luciferase reporter, luminescence. inhibition, % at 5 µM. actives 0.23% (n = 290,000);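 active means inhibition above a per-plate limit of that plate's mean compound inhibition plus 3 SD, cut at about 60% in these data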;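 further: higher means less KLF5 promoter-driven luciferase light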
Numbers stand for hits. Rows were chosen to be rich in hits. Some 2.2% of all compounds tested hit in one or more screens of this group.

Cc1ccc2ccc3cccnc3c2n1 was read as IEC-6 tox 71.6, aSyn 5UTR inh inactive and KLF5 inh inactive.
Cc1nc2ccccc2c(=O)n1/N=C/c1cccs1 was read as IEC-6 tox inactive, APP transl inh 53, BaF3 tox inactive, aSyn 5UTR inh inactive, Ba/F3 V617F tox inactive and KLF5 inh inactive.
For Cc1cc(C)cc(NC(=S)N2CCN(S(C)(=O)=O)CC2)c1 the results were IEC-6 tox inactive, aSyn 5UTR inh inactive and KLF5 inh inactive.
For COc1cc2c(C(=O)N3CCN(c4cccc(Cl)c4)CC3)cn(C)c(=O)c2cc1OC the results were IEC-6 tox inactive, APP transl inh inactive, BaF3 tox inactive, aSyn 5UTR inh inactive, Ba/F3 V617F tox inactive and KLF5 inh inactive.
For N=c1c2c3c(sc2ncn1Nc1ccccc1)CCC3 the results were IEC-6 tox inactive, BaF3 tox inactive, aSyn 5UTR inh inactive, Ba/F3 V617F tox inactive and KLF5 inh inactive.
Screening CCc1cc(=O)oc2c(CNCc3ccccc3F)c(O)c(Cl)cc12 returned IEC-6 tox inactive, aSyn 5UTR inh inactive and KLF5 inh inactive.
`COc1cc2c(cc1NC(=O)c1cccc([N+](=O)[O-])c1)oc1ccccc12` gave IEC-6 tox inactive, APP transl inh inactive, BaF3 tox inactive, aSyn 5UTR inh 81, Ba/F3 V617F tox inactive and KLF5 inh inactive.
Screening COc1cc(-c2nnc(SCC(=O)N(Cc3ccccc3)C(C)(C)C)o2)cc(OC)c1OC returned IEC-6 tox inactive, APP transl inh inactive, BaF3 tox 96, aSyn 5UTR inh inactive, Ba/F3 V617F tox inactive and KLF5 inh inactive.
O=C(O)c1cccc(COc2ccccc2Cl)c1 was read as aSyn 5UTR inh 103.
`Cc1cc(C)nc(/N=C(\N)Nc2cccc(OCc3ccccc3)c2)n1` gave IEC-6 tox inactive, BaF3 tox inactive, aSyn 5UTR inh inactive, Ba/F3 V617F tox inactive and KLF5 inh inactive.
COC(=O)c1c(NC(=O)COc2ccc(Cl)cc2)sc2c1CC(C)(C)NC2(C)C was read as IEC-6 tox inactive, aSyn 5UTR inh 83 and KLF5 inh inactive.
`Cc1ccc(-c2cn(-c3ccccc3)c3[n+]2CCCS3)cc1` gave IEC-6 tox inactive, APP transl inh inactive, BaF3 tox 67, aSyn 5UTR inh inactive, Ba/F3 V617F tox 77 and KLF5 inh inactive.
For COc1ccc(/C=C/C(=O)O)cc1S(=O)(=O)NCc1ccco1 the results were IEC-6 tox inactive, BaF3 tox inactive, aSyn 5UTR inh inactive, Ba/F3 V617F tox inactive and KLF5 inh inactive.
`Cc1ccc(/C=C2\SC(=S)N(CCCC(=O)Nc3ccccn3)C2=O)cc1` gave IEC-6 tox inactive, APP transl inh 55, BaF3 tox inactive, aSyn 5UTR inh 107, Ba/F3 V617F tox inactive and KLF5 inh inactive.
Screening Cc1ccc(-c2nn(-c3ccccc3)cc2C=C2C(=O)CC(C)(C)CC2=O)cc1 returned IEC-6 tox inactive, APP transl inh inactive, BaF3 tox inactive, aSyn 5UTR inh inactive, Ba/F3 V617F tox inactive and KLF5 inh inactive.
CS(=O)(=O)c1ccc(S(=O)CC(=O)OCc2ccccc2)c([N+](=O)[O-])c1 (stereo not drawn) was read as IEC-6 tox inactive, APP transl inh 48, BaF3 tox inactive, aSyn 5UTR inh inactive, Ba/F3 V617F tox 43 and KLF5 inh inactive.
For Cc1cn2c(=O)c(C(=O)N3CCN(c4ccccc4Cl)CC3)cnc2s1 the results were aSyn 5UTR inh inactive.
Screening O=S(=O)(Nc1cc(Sc2cccc3cccnc23)c(O)c2ccccc12)c1ccccc1 returned IEC-6 tox 98, APP transl inh 75, BaF3 tox inactive, aSyn 5UTR inh inactive, Ba/F3 V617F tox inactive and KLF5 inh inactive.
`CCOC(=O)c1c(NC(=O)COc2ccccc2F)sc2c1CC(C)(C)NC2(C)C` gave aSyn 5UTR inh inactive.
For Cn1c(Cc2ccccc2)[n+](C)c2ccccc21 the results were IEC-6 tox inactive, APP transl inh inactive, BaF3 tox 69, aSyn 5UTR inh inactive, Ba/F3 V617F tox 67 and KLF5 inh inactive.
Screening COc1ccc(-n2c(-c3ccc(Cl)cc3)c[n+]3c2CCc2ccccc2-3)cc1 returned IEC-6 tox inactive, APP transl inh inactive, BaF3 tox 69, aSyn 5UTR inh inactive, Ba/F3 V617F tox 84 and KLF5 inh inactive.
`Cc1cc(C)c2nc(/N=C(\N)NC(=O)Nc3ccccc3)nc(C)c2c1` gave IEC-6 tox inactive, APP transl inh inactive, BaF3 tox 66, aSyn 5UTR inh inactive, Ba/F3 V617F tox 69 and KLF5 inh inactive.
O=C(O)c1cc(N=Nc2c(O)ccc3ccccc23)cc(C(=O)O)c1 was read as IEC-6 tox inactive, APP transl inh inactive, BaF3 tox inactive, Ba/F3 V617F tox inactive and KLF5 inh inactive.
`CN(C)c1ccc(CNc2ccc3c(c2)ncn3C)cc1` gave IEC-6 tox inactive, APP transl inh inactive, BaF3 tox 33, aSyn 5UTR inh inactive, Ba/F3 V617F tox inactive and KLF5 inh inactive.
Screening NC(N)=Nc1nc(-c2ccccc2)c2ccccc2n1 returned IEC-6 tox inactive, APP transl inh inactive, BaF3 tox inactive, aSyn 5UTR inh inactive, Ba/F3 V617F tox inactive and KLF5 inh inactive.
For N#CCCCC#Cc1ccc2c(c1)COc1c3ccccc3nn1-2 the results were aSyn 5UTR inh 76.7.
`O=C(N/N=C/c1c(Cl)cccc1Cl)c1n[nH]c2c1CCCC2` gave IEC-6 tox inactive, APP transl inh inactive, BaF3 tox inactive, aSyn 5UTR inh inactive, Ba/F3 V617F tox inactive and KLF5 inh inactive.
For O=C(N/N=C/c1c(O)ccc2ccccc12)c1cccc(C(F)(F)F)c1 the results were IEC-6 tox inactive, APP transl inh 79.3, BaF3 tox inactive, aSyn 5UTR inh 110.8, Ba/F3 V617F tox inactive and KLF5 inh inactive.
For O=C(Nc1nc2ccccc2[nH]1)c1ccc([N+](=O)[O-])cc1 the results were IEC-6 tox inactive, APP transl inh inactive, BaF3 tox inactive, aSyn 5UTR inh inactive, Ba/F3 V617F tox inactive and KLF5 inh inactive.
For Oc1c(C(Nc2cccc(C(F)(F)F)c2)c2cccnc2)ccc2cccnc12 (stereo not drawn) the results were IEC-6 tox inactive, APP transl inh inactive, BaF3 tox inactive, aSyn 5UTR inh inactive, Ba/F3 V617F tox inactive and KLF5 inh inactive.
CCC1=[N+](C)c2cccc3cccc(c23)N1C was read as IEC-6 tox inactive, APP transl inh inactive, BaF3 tox 41, aSyn 5UTR inh inactive, Ba/F3 V617F tox 37 and KLF5 inh inactive.
`Cc1nn(CC(=O)Nc2ccc(Cl)cn2)c(C)c1[N+](=O)[O-]` gave IEC-6 tox inactive, APP transl inh inactive, BaF3 tox 43, aSyn 5UTR inh inactive, Ba/F3 V617F tox inactive and KLF5 inh inactive.
For Cc1cc(=O)[nH]c(N/N=C/c2cc(C)n(CC(F)(F)F)c2C)n1 the results were IEC-6 tox inactive, BaF3 tox 32, aSyn 5UTR inh inactive, Ba/F3 V617F tox 76 and KLF5 inh inactive.
Screening CN(C)c1cccc(C(=O)NCc2ccc3c(c2)OCO3)c1 returned IEC-6 tox inactive, aSyn 5UTR inh inactive and KLF5 inh inactive.

Screens from PubChem BioAssay.
